# Screening data from PubChem BioAssay.
# This is a sample that favours compounds with a hit; in the whole collection about 0.4% have one here.
# TRPML1 inh = human mucolipin-1 channel inhibition | Q9GZU1 | TRPML1-inducible cells, Ca2+ dye fluorescence, FDSS; stronger effect = lower value; inhibition of EC80 agonist-evoked calcium signal | activity change, negative = inhibition, % (no concentration beside the values) | actives 0.02% (n = 390,000) | AID 624415; in the data active = activity change below about -50%; inconclusive = between about -30% and that limit;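 note: stimulus is agonist 54-4 at its EC80 concentration; % is set by controls: 0 for no effect and ±100 for the full control effect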
#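 Calcium fluorescence in TRPML1-DL cells induced overnight with Tet: a 110 s read after compound pin addition, then a 110 s antagonist read after challenge with 54-4 at 4 uM final (EC80).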
# TRPML1 ag = agonists of human TRPML1 channel. Q9GZU1. TRPML1-expressing cells, Ca2+ dye fluorescence, FDSS. activation, % (no concentration beside the values). actives 0.12% (n = 410,000). AID 624414; in the data active = activation above about 50%; inconclusive = mostly about 30% to 49%; note: 0% is about no effect
#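 Kinetic FDSS Ca2+ read in Tet-induced TRPML1-DL cells (ABD Ca8 dye plus quencher, 45-90 min RT loading): baseline, then compound, then 110 s agonist window; EC80 agonist 54-4 at 4uM final added afterwards for a 110 s antagonist window.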
# EPAC2 ag = activates human EPAC2 exchange factor; Potency, µM (doses to about 154 µM), for the others: top-dose activation, hits mostly activators; AID 720711; EPAC2 activation, biochemical qHTS; response scale: 100% = 6.5 mM cAMP response; actives 0.079% (n = 360,000); Q8WZA2; note: potency is the fitted concentration of half-maximal effect; nearly all actives have a fitted effect of over 50% in size
#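 Setup: EPAC2 100 nM, labeled Rap1B complex 250 nM, free GDP 50 uM. Compound titrations pinned in, brief spin, 5 min room temperature incubation. Kinetic fluorescence read over 30 min, normalized to 6.5 mM cAMP.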
# EPAC1 antagonist = EPAC1 (human) antagonism | O95398 | EPAC1 GEF assay, Rap1b-BODIPY-GDP exchange fluorescence | Potency, µM (doses to about 115 µM), inactives show top-dose activity change, negative = inhibition, hits mostly inhibitors | actives 0.14% (n = 360,000);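 note: potency is the fitted concentration of half-maximal effect; plate controls were vehicle for no effect and positive control for full effect; nearly all actives have a fitted effect of over 50% in size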
# Target sequence (O95398 whole entry, looked up): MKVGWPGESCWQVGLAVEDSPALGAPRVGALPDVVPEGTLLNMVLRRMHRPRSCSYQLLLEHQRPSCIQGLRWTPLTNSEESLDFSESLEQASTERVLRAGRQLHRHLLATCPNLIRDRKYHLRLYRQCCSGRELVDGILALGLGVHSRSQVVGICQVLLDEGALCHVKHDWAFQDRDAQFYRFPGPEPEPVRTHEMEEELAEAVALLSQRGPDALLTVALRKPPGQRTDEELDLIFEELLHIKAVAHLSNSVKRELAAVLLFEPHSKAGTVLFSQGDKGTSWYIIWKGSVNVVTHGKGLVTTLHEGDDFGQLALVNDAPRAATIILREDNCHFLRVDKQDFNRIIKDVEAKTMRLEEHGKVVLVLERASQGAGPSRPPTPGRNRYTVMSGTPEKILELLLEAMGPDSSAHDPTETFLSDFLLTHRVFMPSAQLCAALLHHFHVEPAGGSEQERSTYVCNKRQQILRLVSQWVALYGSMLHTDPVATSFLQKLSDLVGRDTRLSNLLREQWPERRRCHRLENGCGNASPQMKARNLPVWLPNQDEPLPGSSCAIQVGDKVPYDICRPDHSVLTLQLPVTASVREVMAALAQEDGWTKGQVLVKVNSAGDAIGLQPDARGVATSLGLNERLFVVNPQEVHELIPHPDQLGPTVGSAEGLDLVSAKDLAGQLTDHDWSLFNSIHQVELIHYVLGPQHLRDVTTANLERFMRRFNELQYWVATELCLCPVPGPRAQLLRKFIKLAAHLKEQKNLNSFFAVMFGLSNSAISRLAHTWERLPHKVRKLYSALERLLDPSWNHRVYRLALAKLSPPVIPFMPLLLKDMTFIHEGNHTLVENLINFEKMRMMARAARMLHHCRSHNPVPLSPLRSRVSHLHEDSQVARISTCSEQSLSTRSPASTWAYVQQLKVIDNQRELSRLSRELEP
# EPAC2 antagonist = antagonists of human EPAC2; Q8WZA2; EPAC2 GEF exchange of Rap1B-BODIPY-GDP, fluorescence; Potency, µM (titrated, usually from 114 µM), for inactives: at the highest dose activity, negative = inhibition, hits mostly inhibitors; actives 0.18% (n = 360,000); note: potency is the fitted concentration of half-maximal effect; % is set by controls: 0 for no effect and ±100 for the full control effect; nearly all actives have a fitted effect of over 45% in size
# EPAC1 agonist = agonists of human EPAC1 | EPAC1 agonist qHTS, biochemical assay; response scale: 100% = response to 6.5 mM cAMP | Potency, µM (series often up to 154 µM), without a hit: at the top dose activation, actives largely listed as activators | actives 0.073% (n = 360,000) | AID 720707; note: potency is the fitted concentration of half-maximal effect; nearly all actives have a fitted effect of over 60% in size
#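 Normalized to 6.5 mM cAMP, activity reflects EPAC1-catalysed release of BODIPY-GDP from Rap1B, followed kinetically over 30 min at 480 nm excitation, 540 nm emission. Reaction contained 100 nM EPAC1, 250 nM Rap1B-BODIPY-GDP, 50 uM GDP.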
# * = called active by the depositor; u = inconclusive; x = no result shown. Unless noted, calls come from the whole dose curve; as a rule, active = well fitted curve in the direction sought with a large enough effect; inconclusive = small, poorly fitted or top-dose-only effect, or another doubt; inactive = no such curve, though single readings can be large; an effect the other way counts as inactive or inconclusive.
SMILES,TRPML1 inh,TRPML1 ag,EPAC2 ag,EPAC1 antagonist,EPAC2 antagonist,EPAC1 agonist
Cc1ccc(S(=O)(=O)N2[C@@H](c3ccc(Cl)cc3)C(C(=O)O)=CC[C@H]2c2ccc(Cl)c(Cl)c2)cc1,28.3,0.6,-2.2%,u,u,0.8%
CC(=O)Nc1cccc(C(=O)/C=C/c2ccc(N(C)C)cc2)c1,u,71.9*,6.4%,23.3%,40.3%,-3.7%
Cc1ccc(S(=O)(=O)N2[C@@H](c3ccc(C(C)(C)C)cc3)C(C(=O)O)=CC[C@H]2c2ccc(C(C)C)cc2)cc1,5.4,1.1,-23.4%,31.6µM*,39.8µM*,-47.7%
COC1=CC(=O)c2nc(Cl)ccc2C1=O,x,-0.7,27.7%,u,u,-23.5%
O=C(C[n+]1ccc2ccccc2c1)c1ccc(F)cc1,x,-0.4,x,x,x,x
Cc1cccc(-n2c(C)cc(/C=C3\C(=N)N4N=C(CC(C)C)SC4=NC3=O)c2C)c1,38.9,0.9,3.8%,8.3%,12.4%,-3.6%
Oc1ccc(/C=N/Nc2ncnc3nc[nH]c23)cc1,15.0,-0.6,-0.2%,-10.6%,17.8µM*,0.1%
Cc1ccc(-c2ccc(CN3C(CC(C)C)C(=O)N(Cc4cn(CCC5OCCCO5)nn4)CCS3(=O)=O)cc2)cc1 (configuration not stated),26.8,0.6,-0.9%,-7.1%,u,-13.5%
Cc1cc(Br)c2c(c1)[C@](O)(c1cn(C)c3ccccc13)C(=O)N2C,x,x,5.1%,-8.0%,22.4µM*,2.9%
Cc1ccc(CN(C(=O)COc2ccccc2Cl)c2ccccn2)o1,-6.1,-0.5,x,x,x,x
CSC1=NSC2=NC(=O)/C(=C\c3ccc(OC(=O)c4ccco4)cc3)C(=N)N12,-3.1,0.5,-5.0%,u,5.1%,-8.0%
O=C(CSc1nnc(SCc2ccc(Cl)cc2)s1)N/N=C/c1ccc(C(=O)O)cc1,18.8,0.4,-4.0%,7.7%,44.7µM*,2.5%
O=S(c1cc(Cl)cc(Cl)c1O)c1cc(Cl)cc(Cl)c1O,x,-0.6,-6.9%,39.8µM*,37.7µM*,-5.4%
CCc1c(C)nc(SCC(N)=O)c(C#N)c1C,0.5,0.2,11.8%,10.9%,3.7%,8.8%
O=C1c2ccccc2S(=O)(=O)c2cc(N3CCN(C(=O)c4ccccc4)CC3)ccc21,-16.6,9.2,-10.1%,1.1%,51.3%,-2.2%
CCOC(=O)C1(CC2CCCCO2)CCN(Cc2cc3ccccc3[nH]2)CC1 (configuration not stated),1.6,94.9*,4.2%,16.0%,0.5%,-10.8%
COc1ccc(Cl)c(Cn2cnc3c(cnn3C(C)(C)C)c2=O)c1F,-11.3,3.0,x,x,x,x
CC1=NN(c2nc(-c3ccccc3)cs2)C(=O)C1,10.5,-1.0,2.4%,79.4µM*,1.5%,-13.7%
COc1ccc(C=NNc2ccc([N+](=O)[O-])cc2S(=O)(=O)Nc2ccccc2C(=O)O)cc1OC,23.5,1.8,-7.8%,50.1µM*,-20.4%,-10.2%
CN(C)c1nc(OCCNC(=O)Nc2ccccc2)nc(N(C)C)n1,0.1,-1.6,10µM*,8.9%,0.0%,-6.4%
Cc1cc(=O)oc2cc(NC(=O)C(CCCN=C(N)N)NC(=O)OCc3ccccc3)ccc12 (configuration not stated),-52.0*,0.0,12.1%,-1.7%,10.1%,9.0%
CN(C)CCCN(C(=O)c1ccc(S(=O)(=O)N(C)C2CCCCC2)cc1)c1nc2ccc(F)cc2s1,2.2,0.8,6.7%,-5.1%,-8.4%,6.5%
CN(C)S(=O)(=O)c1cccc(-c2nn(-c3ccccc3)cc2/C=C(\C#N)c2nc3ccccc3[nH]2)c1,-5.4,-0.1,5.4%,0.7%,1.4%,5.4%
Cc1cc(C)c2sc(N(CCCN(C)C)C(=O)c3ccc(S(=O)(=O)N(C)C4CCCCC4)cc3)nc2c1,36.9,0.5,-6.2%,-15.2%,-4.8%,44.7µM*
CC(=Cc1ccccc1)C=C1SC(=S)N(CCCC(=O)Nc2ccc(C(=O)O)cc2)C1=O,x,-0.2,3.8%,u,22.1%,u
SMILES,TRPML1 inh,TRPML1 ag,EPAC2 ag,EPAC1 antagonist,EPAC2 antagonist,EPAC1 agonist
O=C(O)c1ccccc1NS(=O)(=O)c1ccc(NN=Cc2ccc(F)cc2)c([N+](=O)[O-])c1,0.2,1.5,6.1%,50.1µM*,-10.4%,3.9%
Cc1ccc(S(=O)c2ccc([N+](=O)[O-])c3nonc23)cc1 (configuration not stated),-8.4,11.2,29.1%,u,50.1µM*,8.2%
Cc1c(F)cccc1NC(=O)CCC(=O)O,15.1,0.0,10.2%,-11.6%,-2.7%,-3.1%
COc1cc(Nc2nc3ccccc3nc2NS(=O)(=O)c2ccc([N+](=O)[O-])cc2)cc(OC)c1OC,u,118.9*,23.3%,-11.0%,1.5%,14.5%
FC(F)(F)c1nc(N2CCCC2)ncc1-c1nnnn1-c1ccccc1,-9.8,52.0*,7.4%,-4.3%,-5.2%,21.0%
Cc1ccc(S(=O)(=O)Nc2cc(C(F)(F)F)ccc2N2CCOCC2)cc1,11.8,u,-15.6%,7.7%,10.7%,-23.1%
CC(C)CCNC(=O)C1CCN(C(=O)c2cc3sccc3n2Cc2ccc(Cl)cc2)CC1,-0.2,1.0,x,x,x,x
O=C1[C@H](Cc2ccccc2)NC/C=C\C[C@H](c2ccco2)N1Cc1ccccc1,x,1.5,x,x,x,x
N#C/C(=C/c1ccc(N2CCOCC2)o1)C(=O)Nc1ccccc1,-17.0,82.9*,100µM*,8.0%,65.0%,100µM*
CN(C)c1ccc(/C=C/c2ccc3ccccc3[n+]2[O-])cc1,x,107.3*,x,x,x,x
CCCN1C(=O)C(O)(CC(=O)c2ccc(OC)c(OC)c2)c2ccccc21 (configuration not stated),-8.9,0.2,x,x,x,x
COc1cccc(-c2ccc3ncnc(N(C)Cc4ccco4)c3c2)c1,x,x,10.6%,-12.0%,31.6µM*,5.3%
CCN1C(=S)SC(=O)C1=C1C=C(C)N(Cc2ccco2)C(C)=C1,-5.7,59.2*,u,27.5%,17.6%,13.5%
C#CC(c1ccccc1)(c1ccccc1)n1ccnc1,-1.5,-0.4,6.3%,23.4%,u,10.0%
O=C(Cc1ccccc1)Nc1ccc(N2CCCC2)cc1,-13.0,0.2,-1.1%,-21.1%,-2.3%,6.8%
Cc1nc(N2C(=O)C(=O)/C(=C(/O)c3ccccc3)C2c2ccco2)sc1C (configuration not stated),-10.1,-0.7,3.98µM*,9.2%,14.1%,-2.8%
Cc1ccc(CNC(=O)COC(=O)c2ccccc2OCC(=O)Nc2ccc(Br)cc2)cc1,x,-0.4,x,x,x,x
C=CC(=O)N1CCC[C@@H](n2nc(-c3ccc(Oc4ccccc4)cc3)c3c(N)ncnc32)C1,x,1.3,x,x,x,x
CCOC(=O)c1ccc(N2N=C(C)/C(=C/C=C/c3ccco3)C2=O)cc1,3.1,-1.0,-0.1%,6.6%,3.1%,-2.0%
COc1ccc(CCNc2ncnc3c2c(-c2ccccc2)cn3-c2ccc(Cl)cc2)cc1OC,-18.1,76.8*,x,x,x,x
O=C(N/N=C/c1ccc(Sc2ccccn2)o1)c1cc2ccccc2cc1O,5.5,-0.5,0.9%,56.2µM*,1.2%,1.3%
O=C(N[C@H](Cc1ccc(Cl)cc1)C(=O)O)OCC1c2ccccc2-c2ccccc21,-29.2,-0.4,-13.0%,50.1µM*,u,-22.8%
